Test results reported in PubChem BioAssay AID602262 (National Center for Advancing Translational Sciences (NCATS), 2012).
The source made the active and inactive calls. Calls follow the shape of the dose curve; as a rule, active = well fitted curve in the direction sought with a large enough effect; inactive = no such curve, though single readings can be large or run the other way.

Assay: qHTS Assay for Agonists of the Relaxin Receptor RXFP1: V1B SAR
Conditions: HEK293 V1B cells, cAMP TR-FRET, 30 min; series mostly up to 78.1 µM
From the text: The relaxin hormone is involved in the variety of biological functions in normal tissues and diseases. The role of relaxin is well-established in female reproduction and parturition, mammary gland and endometrial development, maintenance of myometrial quiescence during pregnancy. Relaxin signaling through its G protein-coupled receptor (GPCR) RXFP1 results in ECM remodeling through regulation of collagen deposition, cell invasiveness, proliferation and overall tissue homeostasis. […] Recombinant human relaxin (rhRlx) is currently being tested in clinical trials as a protective agent in congestive heart failure, in treating severe preeclampsia, and as an anti-fibrotic agent in systemic sclerosis. Upon relaxin binding RXFP1 activation leads to the activation of adenylate cyclase (AC) via Gs. cAMP will activate PKA, which phosphorylates many signaling proteins. Thus, detection of cAMP increase is an easy and reliable indication of relaxin receptor activation. To screen for agonists of the relaxin receptor, a HEK293T cell line stably transfected with RXFP1 was used. RXFP1 activation was assayed by changes in cAMP levels as detected with a time-resolved fluorescence energy transfer (TR-FRET) cAMP detection kit. This assay measures activation of a cell expressing V1B, another GPCR targeted by relaxin, to determine the selectivity of compounds for RXFP1. NIH Chemical Genomics Center [NCGC] NIH Molecular Libraries Probe Production Centers Network [MLPCN] MLPCN Grant: R03 MH085705-01A1 Assay Submitter (PI): Alexander Agoulnik
This is a cell-based assay for cAMP second messenger response to screen for agonists of the RXFP2 receptor. The assay was conducted in the presence of a PDE4 inhibitor (Ro 20174). The cells were lysed and the cAMP levels were measured with a TR-FRET cAMP kit. Presence of cAMP in the cell lysate disrupts binding between the cryptate-labeled anti-cAMP and d2-labeled cAMP pair, leading to a decrease in the TR-FRET signal. Data were normalized to the controls for basal activity (buffer only) and 100% activity (29 nM porcine relaxin). The EC50 values were determined from concentration-response data modeled with the standard Hill equation 1536-well assay protocol for the HEK293 V1B cAMP assay: (1) Add 3 ul HEK293 RXFP2 cell culture. 2000 cells/well in DMEM/F12, 10% FBS, 1x Pen/Strep (dispensed offline with MultiDrop Combi). (2) Incubate 16-24 hr at 37C, 5% CO2. (3) Add 1 ul 400uM Ro20174 in DPBS, 0.05% BSA, 0.005% Tween 20. (3) Add 23 nl compounds in DMSO solution. Final concentration was 0.5 - 58 uM. (4) Incubate 30 min at 37C, 5% CO2. (5) Add 1 ul cAMP-d2 in lysis buffer (HTRF cAMP HiRange kit, CisBio). (6) Add 1 ul anti-cAMP antibody-cryptate in lysis buffer (HTRF cAMP HiRange kit, CisBio). (7) Incubate 30 min at room temperature. (6) Detect the assay plate in a ViewLux plate reader (PerkinElmer) with Ex=320 nm, Em1=615 nm and Em2=665 nm. Keywords: relaxin, RXFP1, RXFP2, G-protein coupled receptor, cAMP, agonist, high throughput screening, MLSMR, MLSCN, NIH Roadmap, qHTS and NCGC

outcome, inactive:
CCCCC(=O)Nc1ccccc1C(=O)Nc1cccc(C(F)(F)F)c1
COc1ccccc1C(=O)Nc1ccccc1C(=O)Nc1cccc(S(=O)(=O)C(F)(F)F)c1
COc1cccc(C(=O)Nc2ccccc2C(=O)Nc2cccc(C(F)(F)F)c2)c1
CC(C)Oc1ccccc1C(=O)Nc1ccccc1C(=O)Nc1cccc(C(F)(F)F)c1
CCOc1ccccc1C(=O)Nc1ccncc1C(=O)Nc1cccc(S(=O)(=O)C(F)(F)F)c1
O=C(Nc1cccc(S(=O)(=O)C(F)(F)F)c1)c1ccccc1NC(=O)c1ccccc1OCC(F)(F)F
Cc1ccc(NC(=O)c2ccccc2NC(=O)C2CCCCC2)cc1
O=C(Nc1ccccc1)c1ccccc1NC(=O)C1CCCCC1
COc1ccccc1C(=O)Nc1ccccc1C(=O)Nc1cccc(SC(F)(F)F)c1
CCOc1ccccc1S(=O)(=O)Nc1ccccc1C(=O)Nc1cccc(S(=O)(=O)C(F)(F)F)c1
O=C(Nc1cccc(C(F)(F)F)c1)c1ccccc1NC(=O)C1CC1
CC(C)(C)c1cccc(NC(=O)c2ccccc2NC(=O)C2CCCCC2)c1
O=C(Nc1cccc(C(F)(F)F)c1)c1ccccc1NC(=O)C1CCC1
COCCOc1ccccc1C(=O)Nc1ccccc1C(=O)Nc1cccc(C(F)(F)F)c1
CCOc1ccccc1-c1nc2c(C(=O)Nc3cccc(S(=O)(=O)C(F)(F)F)c3)cccc2[nH]1
O=C(Nc1cccc(C(F)(F)F)c1)c1ccccc1NC(=O)C1CCCCC1
COc1ccccc1CNc1ccccc1C(=O)Nc1cccc(C(F)(F)F)c1
O=C(Nc1ccccc1C(=O)Nc1cccc(C(F)(F)F)c1)c1cccnc1
O=C(Nc1cccc(S(=O)(=O)C(F)(F)F)c1)c1ccccc1NC(=O)C1CCCCC1
Cc1ccccc1C(=O)Nc1ccccc1C(=O)Nc1cccc(C(F)(F)F)c1
O=C(Nc1ccccc1C(=O)Nc1cccc(C(F)(F)F)c1)c1ccccc1Cl
O=C(Nc1ccccc1C(=O)Nc1cccc(C(F)(F)F)c1)c1ccccc1
CCOc1ccccc1C(=O)Nc1ncccc1C(=O)Nc1cccc(S(=O)(=O)C(F)(F)F)c1
COc1ccc(C(=O)Nc2ccccc2C(=O)Nc2cccc(C(F)(F)F)c2)cc1
O=C(Nc1cccc(C(F)(F)F)c1)c1ccccc1NC(=O)C1CCCC1
COCCNc1ccccc1C(=O)Nc1cccc(C(F)(F)F)c1
CCSc1ccccc1C(=O)Nc1ccccc1C(=O)Nc1cccc(S(=O)(=O)C(F)(F)F)c1
COc1ccccc1C(=O)Nc1ccc(C(=O)Nc2cccc(C(F)(F)F)c2)cc1
O=C(Nc1cccc(-c2ccccc2)c1)c1ccccc1NC(=O)C1CCCCC1
O=C(Nc1cccc(-c2ccccc2C(F)(F)F)c1)c1ccccc1NC(=O)C1CCCCC1
O=C(NCc1cccc(C(F)(F)F)c1)c1ccccc1NC(=O)C1CCCCC1
COc1ccccc1C(=O)N(C)c1ccccc1C(=O)Nc1cccc(C(F)(F)F)c1
O=C(Nc1cccc(C(F)(F)F)c1)c1ccccc1NC(=O)C1CCCCCC1
O=C(Nc1cccc(Br)c1)c1ccccc1NC(=O)C1CCCCC1
O=C(Nc1cccc(C(F)(F)F)c1)c1ccccc1NC(=O)c1ccccc1OC(F)(F)F
CCOc1ccccc1C(=O)Nc1ccccc1C(=O)Nc1cccc(C(F)(F)F)c1
CCOc1ccccc1C(=O)Nc1ccccc1C(=O)Nc1cccc(S(=O)(=O)C(F)(F)F)c1
CCC(CC)C(=O)Nc1ccccc1C(=O)Nc1cccc(C(F)(F)F)c1
O=C(NCc1ccco1)c1ccccc1NC(=O)c1ccccc1NC(=O)C1CCCCC1
CCOc1ccccc1C(=O)Nc1ccccc1CNc1cccc(S(=O)(=O)C(F)(F)F)c1
